Bioassay records from PubChem BioAssay.
The full list was thinned out, with hits kept by preference.
IDE exosite FP = exo-site inhibitors of human IDE, primary screen, biochemical, fluorescence anisotropy, probe displacement. Insulin-degrading enzyme (Homo sapiens), P14735. purified IDE, FL-6b probe fluorescence polarization; stronger effect = lower value. 17,000 tested, 6.3% active. AID 1259349, 2017. z-score at 20 µM;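 active means z-score of -3 or lower, meaning strong loss of probe binding signal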;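 further: His-tagged human IDE residues 42-1019 made in E. coli with 30 nM FL-6b probe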
Target sequence (P14735 42-1019 limits assumed): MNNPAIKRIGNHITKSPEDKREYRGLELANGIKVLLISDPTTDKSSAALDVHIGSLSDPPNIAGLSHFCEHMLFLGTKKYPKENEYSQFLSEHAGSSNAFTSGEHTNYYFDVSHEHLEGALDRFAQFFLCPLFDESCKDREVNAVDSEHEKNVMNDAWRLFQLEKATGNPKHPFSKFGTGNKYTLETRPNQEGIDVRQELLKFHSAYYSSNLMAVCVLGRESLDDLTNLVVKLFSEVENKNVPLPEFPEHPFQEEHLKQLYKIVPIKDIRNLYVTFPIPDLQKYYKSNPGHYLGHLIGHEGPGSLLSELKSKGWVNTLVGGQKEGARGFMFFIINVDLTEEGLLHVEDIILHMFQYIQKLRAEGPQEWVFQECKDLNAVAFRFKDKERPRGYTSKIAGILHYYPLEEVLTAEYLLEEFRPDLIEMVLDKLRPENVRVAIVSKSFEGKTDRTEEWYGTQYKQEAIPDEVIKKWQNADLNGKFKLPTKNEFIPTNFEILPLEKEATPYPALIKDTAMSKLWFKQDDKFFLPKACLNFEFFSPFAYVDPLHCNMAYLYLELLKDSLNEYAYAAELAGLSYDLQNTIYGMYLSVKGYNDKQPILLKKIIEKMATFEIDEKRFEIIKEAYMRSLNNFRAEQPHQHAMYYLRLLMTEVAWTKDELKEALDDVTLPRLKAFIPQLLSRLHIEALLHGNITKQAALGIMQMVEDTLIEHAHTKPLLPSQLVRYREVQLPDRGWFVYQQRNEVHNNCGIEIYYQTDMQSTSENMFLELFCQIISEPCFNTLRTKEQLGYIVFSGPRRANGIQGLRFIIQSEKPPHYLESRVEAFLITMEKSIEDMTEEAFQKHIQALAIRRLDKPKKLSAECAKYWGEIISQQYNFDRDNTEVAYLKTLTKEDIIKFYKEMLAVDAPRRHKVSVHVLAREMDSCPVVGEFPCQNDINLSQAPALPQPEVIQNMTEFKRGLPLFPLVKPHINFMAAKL
Large screens that a line does not name were inactive.

CCN(C[C@@H]1[C@H](c2ccccc2)[C@H](CO)N1C(=O)COC)S(C)(=O)=O	none
C/C=C/c1ccc([C@H]2[C@@H](CO)N(C(=O)NC(C)C)[C@H]2CNC(C)=O)cc1	none
O=C(Nc1ccccc1)N1CCCCN2[C@H](C1)[C@H](c1ccc(C#Cc3cccnc3)cc1)[C@@H]2CO	none
Cc1ccccc1-c1ccc([C@H]2[C@H](CO)N3C(=O)CN(C(=O)c4ccncc4)C[C@@H]23)cc1	IDE exosite FP -7.4
Cc1nc(N2[C@H](C#N)[C@H](c3ccccc3)[C@H]2CO)sc1C	none
O=C(CN1CCOCC1)N1CCCCN2[C@H](CO)[C@H](c3ccc(Br)cc3)[C@@H]2C1	none
CO[C@H]1CN(C)C(=O)c2cc(NC(=O)NC(C)C)ccc2OC[C@@H](C)N(C(=O)CN(C)C)C[C@H]1C	none
COc1cccc(-c2ccc([C@H]3[C@H]4CN(C(=O)CN5CCOCC5)CC(=O)N4[C@H]3CO)cc2)c1	none
Cc1ccccc1-c1ccc([C@H]2[C@H](CO)N3CCCCN(S(=O)(=O)c4cn(C)cn4)C[C@@H]23)cc1	IDE exosite FP -7.1
CN1C[C@H]2[C@@H](c3ccccc31)[C@@H](CO)N2S(=O)(=O)c1ccccc1	none
Cc1ccc(-c2ccc([C@H]3[C@H](CO)N4C(=O)CN(C(=O)CN5CCOCC5)C[C@@H]34)cc2)cc1	none
COc1ccccc1NC(=O)N1CC(=O)N2[C@H](CO)[C@@H](c3ccc(-c4cccc(C)c4)cc3)[C@H]2C1	none
CC(C)C#Cc1ccc([C@H]2[C@@H](CO)N3C(=O)CN(C(=O)c4ccccn4)C[C@@H]23)cc1	none
CS(=O)(=O)N1[C@H](CO)[C@@H](c2ccccc2)[C@@H]1C#N	none
CC(C)CC#Cc1ccc([C@@H]2[C@@H](CO)N3C(=O)CN(C(=O)c4ccc5c(c4)OCO5)C[C@H]23)cc1	none
CC(=O)N1CC(=O)N2[C@H](CO)[C@@H](c3ccc(-c4ccncc4)cc3)[C@@H]2C1	none
CN(C[C@@H]1N[C@H](CO)[C@@H]1c1ccc(C#CCC2CCCC2)cc1)S(C)(=O)=O	none
COc1ccc(-c2ccc([C@@H]3[C@H]4CN(CC5CCOCC5)CCCCN4[C@H]3CO)cc2)cc1	none
CCC(=O)N1CC2(C1)[C@@H](c1ccc(-c3cccc(C)c3)cc1)[C@@H](CO)N2S(C)(=O)=O	IDE exosite FP -3.3
CC(C)C#Cc1ccc([C@@H]2[C@@H](CO)N(C(=O)C3CC3)[C@H]2C#N)cc1	none
N#Cc1ccc(-c2ccc([C@@H]3[C@H]4CNCC(=O)N4[C@H]3CO)cc2)cc1	none
COc1cccc(-c2ccc([C@@H]3[C@@H](CO)N4CCCCN(CC5CC5)C[C@H]34)cc2)c1	none
Cc1ccccc1-c1ccc([C@@H]2[C@@H](CO)N3CCCCN(CC4CC4)C[C@H]23)cc1	IDE exosite FP -6.8
C[C@H](CO)N1C[C@H](C)[C@@H](CN(C)C(=O)Nc2ccc3c(c2)OCO3)OCCCC[C@H](C)Oc2ccc(NS(=O)(=O)c3ccc(F)cc3)cc2C1=O	none
N#C[C@H]1[C@@H](c2ccccc2-c2ccccc2)[C@@H](CO)N1C(=O)Cc1cccnc1	none
COc1ccc(-c2ccccc2[C@H]2[C@@H](CO)N(C(=O)C3CCOCC3)[C@H]2C#N)cc1	none
O=S(=O)(Cc1ccccc1)N1CCCCN2[C@@H](CO)[C@H](c3ccc(C#Cc4ccccc4)cc3)[C@@H]2C1	none
Cc1ccccc1S(=O)(=O)N1[C@H](C#N)[C@@H](c2ccccc2)[C@@H]1CO	none
CCc1cnc(N2[C@H](CO)[C@@H](c3ccc(C#CC(C)C)cc3)[C@@H]2C#N)s1	none
COc1cccc(-c2ccc([C@H]3[C@H]4CN(CC5CC5)CCCCN4[C@H]3CO)cc2)c1	IDE exosite FP -4.1
O=C(c1cnccn1)N1CC(=O)N2[C@H](CO)[C@H](c3ccc(-c4ccc(F)cc4)cc3)[C@@H]2C1	none
Cc1cccc(-c2ccc([C@@H]3[C@H](CO)N4C(=O)CN(C(=O)c5ccccc5)C[C@@H]34)cc2)c1	IDE exosite FP -4.6
C[C@@H]1CCCCO[C@H](CN(C)S(=O)(=O)c2cn(C)cn2)[C@@H](C)CN([C@@H](C)CO)C(=O)c2cc(N(C)C)ccc2O1	none
Cc1cccc(-c2ccc([C@@H]3[C@@H](CO)N4C(=O)CN(C(=O)c5cnccn5)C[C@H]34)cc2)c1	IDE exosite FP -7.1
CN(C)CC#Cc1ccc([C@@H]2[C@H](CO)N3CCCCN(S(=O)(=O)c4ccccc4F)C[C@@H]23)cc1	none
CN(C)CC(=O)N[C@@H]1C=C[C@@H](CC(=O)NCc2ccc(Cl)cc2)O[C@H]1CO	none
CC(=O)N1CC(=O)N2[C@H](CO)[C@@H](c3ccc(-c4ccc(C)cc4)cc3)[C@@H]2C1	none
O=S(=O)(Cc1ccccc1)N1CCCCN2[C@H](CO)[C@H](c3ccc(C#Cc4ccccc4)cc3)[C@H]2C1	none
CS(=O)(=O)N1[C@H](C#N)[C@@H](c2ccccc2)[C@@H]1CO	none
O=C(C[C@H]1C[C@@H]2c3cc(NC(=O)c4ccc5c(c4)OCO5)ccc3O[C@@H]2[C@@H](CO)O1)NCc1ccc(Oc2ccccc2)cc1	none
Cc1ccccc1-c1ccc([C@H]2[C@H](CO)N3CCCCN(S(=O)(=O)Cc4ccccc4)C[C@@H]23)cc1	none
COc1ccc(-c2ccccc2[C@H]2[C@@H](C#N)N(C(=O)C3CCOCC3)[C@H]2CO)cc1	none
O=C(C1CCOCC1)N1CC(=O)N2[C@@H](CO)[C@H](c3ccc(Br)cc3)[C@@H]2C1	none
COc1ccc2c3c([nH]c2c1)[C@@H](CO)N(C(=O)c1cccc(F)c1)CC31CN(C(=O)CC2CC2)C1	none
O=C(Nc1ccccc1F)N1CCCCN2[C@H](CO)[C@H](c3ccc(C#Cc4cccnc4)cc3)[C@H]2C1	IDE exosite FP -6.86
O=C(Nc1ccccc1)N1CCCCN2[C@H](CO)[C@H](c3ccc(C#Cc4cccnc4)cc3)[C@@H]2C1	IDE exosite FP -4.15
COc1ccc2c3c(n(C)c2c1)[C@@H](CO)N(Cc1cccc(Cl)c1)CC31CCN(C(=O)C2CC2)CC1	none
N#C[C@@H]1[C@H](c2ccc(C3=CCCC3)cc2)[C@H](CO)N1C(=O)NC1CCCCC1	none
COc1cccc(S(=O)(=O)N2C[C@@H](O)COC[C@H]3O[C@@H](CC(=O)NCCCN4CCOCC4)CC[C@@H]32)c1	none
COc1ccccc1C#Cc1ccc([C@H]2[C@H](C#N)N(C(=O)C3CC3)[C@H]2CO)cc1	IDE exosite FP -7.6
CCCC(=O)N1CCC2(CC1)CN(Cc1ccc(Cl)cc1)[C@H](CO)c1[nH]c3cc(OC)ccc3c12	IDE exosite FP -3.6
N#C[C@H]1[C@H](c2ccc(C#CC3CCCC3)cc2)[C@@H](CO)N1C(=O)Cc1ccccn1	none
CN1CCN(C(=O)C[C@@H]2CC[C@@H]3[C@@H](COc4ccc(NC(=O)c5cccs5)cc4C(=O)N3C)O2)CC1	none
COc1ccc2c3c([nH]c2c1)[C@@H](CO)N(C(=O)CN(C)C)CC31CN(CC2CC2)C1	none
O=C(Nc1ccccc1F)N1CC(=O)N2[C@H](CO)[C@@H](c3ccc(-c4ccc(F)cc4)cc3)[C@@H]2C1	none
O=C(NC1CCCC1)N1CC(=O)N2[C@H](CO)[C@@H](c3ccc(-c4cccnc4)cc3)[C@H]2C1	none
